# Screening data: PubChem BioAssay, SRMLSC
# Spn MK inh: S. pneumoniae MK inhibitors, primary screen, biochemical, PK/LDH-coupled NADH absorbance; mevalonate kinase [Streptococcus pneumoniae D39]; purified MK, PK/LDH-coupled NADH absorbance 340 nm; inhibition, % at 10 µM; 65,000 tested, 0.48% active;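 active = ranked among the strongest by inhibition in the single 10 µM screen, a fixed top-ranked set picked for dose follow-up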
# Spn DPM-DC inh: S. pneumoniae DPM-DC inhibitors, primary screen, biochemical, PK/LDH-coupled NADH fluorescence; diphosphomevalonate decarboxylase (Streptococcus pneumoniae D39); purified DPM-DC; calls only at 10 µM; 65,000 tested, 0.49% active; AID 556, 2006;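 active = the 320 compounds with the highest percent inhibition in the single-dose primary screen, excluding strongly autofluorescent ones, cut at about 32% in these data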;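 note: kinetic rate of NADH fluorescence loss reporting ADP formed by the decarboxylase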
# Spn PMK inh: S. pneumoniae PMK inhibitors, primary screen, biochemical, mevalonate pathway, pilot trial included | phosphomevalonate kinase (Streptococcus pneumoniae D39) | AID 539, 2006 | purified PMK, PK/LDH-coupled NADH absorbance 340 nm | inhibition, % at 10 µM | 65,000 tested, 0.49% active;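 active = top-ranked compounds by inhibition in the single 10 µM screen, taking a fixed number of the strongest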;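 note: 0% = full reaction with DMSO carrier and 100% = background rate without enzyme reaction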
# A340 absorber: compound light absorbance at 340 nm, profiling panel, artefact control, biochemical, MLSMR library, data from PS, PMK, MK assays; compound absorbance at 340 nm, fold over control; fold change at 10 µM; 65,000 tested, under 10 active; AID 708, 2007;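 active = at 10 µM dose, initial 340 nm absorbance at least 2 fold that of control wells; inactive = change under 2 fold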;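 note: initial absorbance extrapolated from kinetic A340 decline of NADH oxidation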
# Autofluor 339: intrinsic fluorescence of library compounds, ex339/em460 – biochemical, MLSMR library, data from DPM-DC assay, artefact control, profiling panel | compound autofluorescence, ex339/em460 nm, NADH buffer; stronger effect = higher value; 1 = no-compound wells, NADH background | fluorescence fold increase at 10 µM | 65,000 tested, 5.5% active | AID 709, 2007;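 active = at 10 µM, mean starting fluorescence two-fold or more over control wells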;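 note: signal is the first read of a kinetic run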
# NADH enzymes: inhibitors of PK/LDH coupling enzymes, profiling panel, artefact control, biochemical, MLSMR library; coupled PK/LDH NADH assays, four targets; IC50, µM (highest dose often 10 µM), for the others: at the highest dose inhibition; 65,000 tested, 0.02% active;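 active = single-dose screening hits from any of four coupled enzyme assays that gave an IC50 when retested across doses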;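 note: the DPM-DC format reads NADH fluorescence rather than 340 nm absorbance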
# The depositor's hits bear a star; i = inactive; nt = no result given; + = active, no number. Sampled rows, rich in hits. Any-hit rate of the full collection: about 6.8%.
SMILES,Spn MK inh,Spn DPM-DC inh,Spn PMK inh,A340 absorber,Autofluor 339,NADH enzymes
CCC1c2ccc(C)n2CCN1C(=O)Nc1ccccc1C(=O)OC (centres undefined),6,i,16,1,2.5*,11%
O=C(NC1CCS(=O)(=O)C1)C12CC3CC(CC(C3)C1)C2 (centres undefined),16,i,9,1,0.99,10%
CCc1nc(SCc2cc(Cl)ccc2OC)n[nH]1,11,i,12,1,1,2%
N#C/C(=C(/O)COC(=O)Cc1c[nH]c2ccccc12)c1nc2ccccc2[nH]1,0,i,12,1.1,1.1,5%
O=C(NC1CC1)c1ccc(S(=O)(=O)NC2CCCCCC2)cc1,0,i,5,1,1.1,2%
CC(C)c1nnc(NC(=O)c2cccs2)s1,6,i,4,1.1,1,3%
O=C(Nc1ccc2c(c1)CCC2)C1COc2ccccc2O1 (centres undefined),0,i,15,1,2.1*,8%
CCC(C)(C)n1nnnc1CN(Cc1ccco1)Cc1cc2cc3c(cc2[nH]c1=O)OCO3,7,nt,8,1.1,3.5*,8%
CCOC(=O)CSc1n[nH]c(-c2cccnc2)n1,0,i,25*,1,1,9%
N#Cc1nc(-c2ccc(F)cc2)oc1NCc1ccccc1,0,nt,1,1.1,2.2*,1%
O=C1c2ccccc2N2C(=O)c3ccccc3C2N1Cc1ccco1 (centres undefined),6,i,0,1,1.1,3%
O=C1NC(c2ccccc2)(C(F)(F)F)C(=O)N1Cc1cccnc1 (centres undefined),14,i,5,1,1.1,8%
Cc1ccc(C)n1-c1ccc(N2CCOCC2)nc1,8,nt,1,1.1,3.7*,5%
Cc1ccc2nc3c(cc(C(=O)NCC4CCCO4)n3C)c(=O)n2c1 (centres undefined),0,nt,8,1,3*,1%
Cn1c(N2CCC(C(N)=O)CC2)nc2c1c(=O)n(Cc1ccc(Br)cc1)c(=O)n2C,6,i,7,1,1,2%
O=C(Nc1ccc2c(c1)OC1(CCCC1)O2)C1CC1,7,i,7,1,1.1,5%
CCCOc1ccccc1-c1nc2c([nH]1)c(=O)[nH]c(=O)n2C,2,nt,5,1.1,3.7*,4%
N#CC1=C(N)SC(N)=C(C#N)C1CCC1CCCCC1,6,i,8,1.1,1.1,10%
Cc1cc(C)n2nc3nc(N4CCCCC4)nc(-c4ccco4)c3c2n1,0,+,20,1,2.1*,10%
CCCc1cc(=O)[nH]c(/N=C(/NC(=O)c2ccccc2)Nc2ccc3c(c2)OCCO3)n1,6,i,0,1.1,1,2%
FC(F)(F)c1cccc(N2CCN(Cc3cccnc3)CC2)c1,56*,i,1,1,1,9%
O=C(Nn1c(C2CC2)nc2ccccc2c1=O)c1ccco1,0,i,55*,0.99,1,6%
COC(=O)c1cc(-c2ccccc2)sc1NC(=O)c1cc(C)on1,12,nt,4,1,2.5*,4%
c1ccc(-c2oc3ncnc(NCCN4CCOCC4)c3c2-c2ccccc2)cc1,2,i,4,1,2*,5%
CCCn1c(-c2ccccc2)nc2c(=O)n(C)c(=O)[nH]c21,0,nt,0,1.1,2.2*,0%
SMILES,Spn MK inh,Spn DPM-DC inh,Spn PMK inh,A340 absorber,Autofluor 339,NADH enzymes
Cc1cc(C)c2oc(-c3ccc(Cl)c(NC(=O)c4ccc(C#N)cc4F)c3)nc2c1,9,nt,5,1.1,4*,7%
O=C(NCc1ccco1)c1ccccc1NS(=O)(=O)c1ccc2c(c1)OCCO2,0,+,0,1.1,2.9*,11%
COCCNC(=O)c1ccc2c(c1)NC(=O)CS2,8,i,27*,1,1,12%
Cc1cc(=O)oc2cc(OCCSCCN3CCOCC3)ccc12,7,i,0,1.1,1.4,3%
CN(C)S(=O)(=O)c1cccc(C(=O)N2CCc3ccccc32)c1,5,i,3,1,1.1,3%
C=CCn1c(=O)c(C#N)cc2c(=O)n3ccccc3nc21,0,nt,13,1.1,4.8*,7%
OCC#CCSc1nnc(-c2ccncc2)o1,11,i,12,1,1.1,8%
Cc1ccc(S(=O)(=O)Nc2cc(C)nn2-c2ccccc2)cc1,7,i,5,1,1.1,4%
Cc1ccc2cc(C#N)c(NCCCNC(=O)C3CCCO3)nc2c1 (centres undefined),4,nt,8,1,2.9*,2%
N#Cc1ccc(N2CCN(C(=O)c3cccc(F)c3)CC2)c(F)c1,6,i,5,1,1.1,4%
CN(C)c1nc(-c2ccccc2)c2cnn(Cc3ccccc3)c2n1,10,nt,8,1,2.1*,9%
Cn1cc(C(=O)N2CCN(C(=O)c3ccco3)CC2)c2c3ccccc3n(C)c2c1=O,0,i,16,1.1,3.5*,12%
N#Cc1c(N)oc(-c2ccccc2)c1-c1ccccc1,13,i,0,1.1,1.3,4%
N#Cc1c(N)nc(-c2ccccc2)nc1-c1ccccc1,2,i,11,1.1,1.1,6%
N#Cc1c(N)oc(-c2ccc3c(c2)OCO3)c1-c1ccc2c(c1)OCO2,2,nt,15,1.1,2.1*,9%
CCN(c1ccccc1)S(=O)(=O)c1ccc(F)cc1C,2,i,0,0.97,1,1%
COc1ccccc1N(C(=O)c1snc(C(N)=O)c1N)C(C(=O)NC1CCCC1)c1ccco1 (centres undefined),6,i,10,1,2.9*,15%
CCC(C)(C)n1nnnc1CN(Cc1ccc(Cl)cc1)Cc1ccco1,0,i,9,1,1.1,3%
CCc1cc2c(=O)c(-n3cnc4ccccc43)coc2cc1O,2,nt,13,1.1,4.2*,8%
CC1(C)Cc2nc3sc4c(=O)[nH]cnc4c3cc2CS1,9,+,8,1.1,2.8*,18%
CCCc1cc(N2CCCC2)n2nc(C)c(-c3ccccc3)c2n1,10,i,0,1,2.9*,4%
Cc1nnc(SC(=O)N2c3ccccc3Sc3ccccc32)s1,26,i,0,1.1,1.1,4%
O=c1[nH]c(/C(=N\O)c2ccccc2)no1,2,i,13,1,1,1%
